Measured values: PubChem BioAssay AID372 (MTDP, 2006)
The campaign covered roughly 100,000 compounds. About 770 (0.77%) were called active. For the sample, actives were picked, then their nearest neighbours and some compounds at random. Unmarked numbers belong to inactive results. Cut-off read from the data, not from the text of the source: active = inhibition above about 50%; inactive = the rest.

Target: Gag-Pol polyprotein (Human immunodeficiency virus type 1 group M subtype B (isolate HXB2)) (UniProt P04585)
Assay: RNase H inhibition, HIV 1 Gag Pol polyprotein, FRET biochemical assay, screening (AID 372)
Details: HIV-1 RT RNase H, FRET RNA/DNA substrate fluorescence; at 10 µM; hits give high values

Structure (SMILES) | inhibition
COc1ccc(OC)c(NC(=O)COc2ccc(Cl)c(C)c2)c1 | 15%
O=C1NC(=S)N/C1=C\c1ccc(-c2cccc([N+](=O)[O-])c2)o1 | 14%
Cc1nc(SCC(=O)c2ccc(O)c(O)c2)c(C#N)c(CC(C)C)c1C(N)=O | 51% (active)
c1ccc(CNc2nc(-c3ccccc3)[n+](-c3ccccc3)s2)cc1 | 52% (active)
O=C(Nc1nnc(-c2cccc([N+](=O)[O-])c2)s1)Nc1ccc(Cl)cc1Cl | 43%
O=C(N/N=C/c1cc(Cl)cc([N+](=O)[O-])c1O)/C(=C/C=C/c1ccccc1)NC(=O)c1ccccc1 | 19%
O=C(Nc1ccc(Cl)c(Cl)c1)c1cccc2ccccc12 | 8%
COc1ccc(NC(=O)c2nn3c(C(F)(F)F)cc(-c4ccco4)nc3c2Cl)c(OC)c1 | 13%
CC(C)(C)c1ccc(S(=O)(=O)Nc2ccc(-c3ccc(NS(=O)(=O)c4ccc(C(C)(C)C)cc4)c(Cl)c3)cc2Cl)cc1 | 23%
O=C(N/N=C/c1ccc(Cl)c([N+](=O)[O-])c1)c1ccc(O)c(O)c1 | 53% (active)
Cc1ccccc1OCCOC(=O)Nc1ccc(Cl)c(Cl)c1 | 51% (active)
O=C1/C(=C\c2ccc(O)cc2)SC(=S)N1c1ccc(F)cc1 | 37%
COC(=O)c1ccccc1NC(=O)COc1ccc2ccccc2c1 | 38%
C=CCc1cccc2cc(C(=O)Nc3ccc(NC(C)=O)cc3)c(=O)oc12 | 10%
COCCOC(=O)C1=C(C)NC(=O)CC1c1ccccc1Br (configuration not stated) | 3%
Cc1ccc2cccc(OS(=O)(=O)c3cc(Cl)c(Cl)cc3Cl)c2n1 | 43%
Cc1sc(NS(=O)(=O)c2ccc([N+](=O)[O-])cc2)nc1-c1ccc(Br)cc1 | 12%
COc1ccc(C(=O)OCC(=O)c2ccc([N+](=O)[O-])cc2)cc1OC | 7%
O=C1S/C(=C/c2ccc3c(c2)OCO3)C(=O)N1CN1CCCC1 | 10%
COc1cc(C(=O)NN2C(=O)/C(=C/c3ccccc3)SC2=S)ccc1O | 4%
CCOC(=O)C1=C(C)N=c2s/c(=C\c3ccc(-c4ccc(Cl)cc4Cl)o3)c(=O)n2C1c1ccc(C)cc1 (configuration not stated) | 5%

Structure (SMILES) | inhibition
O=C(Nc1ccc(Cl)cc1Cl)c1ccc(-c2ccccc2)cc1 | 0%
CCOC(=O)c1ccc(N2NC(=O)/C(=C/c3ccccc3O)C2=O)cc1 | 14%
CCOc1cc(C(=O)Nc2ccc3c(c2)C(=O)c2ccccc2C3=O)cc(OCC)c1OCC | 0%
O=C(/C=C/c1cc(Br)cs1)Nc1ccccc1 | 11%
Cc1ccc(N2C(=O)c3ccc(-c4nc5ccccc5c(=O)o4)cc3C2=O)c(C)c1 | 5%
Cc1ccc(C(C)C)c(OCC(=O)N2CCN(c3ccc([N+](=O)[O-])cc3Cl)CC2)c1 | 21%
O=C(CC1OC(=O)c2ccccc21)c1ccccc1 (configuration not stated) | 1%
Cc1cc(-c2ccc(/C=C3/C(=O)NN(c4ccc(F)cc4)C3=O)o2)c([N+](=O)[O-])cc1C | 5%
CC(=O)c1cccc(-c2ccc(/C=C3\C(=O)NC(=O)C(C#N)=C3C)o2)c1 | 43%
N#Cc1cc2c(N)c(C(=O)c3ccccc3)sc2nc1N | 8%
Cc1cc(C)c(/C(O)=C/c2nc3ccccc3oc2=O)c(C)c1 | 0%
COc1ccc(C(=O)NC(=S)Nc2ccc(-c3nc4ccc(C)cc4o3)cc2)cc1[N+](=O)[O-] | 54% (active)
COc1ccc(OS(=O)(=O)c2cc(Cl)c(Cl)cc2Cl)cc1 | 31%
O=C1NC(=S)N(c2ccccc2)C(=O)/C1=C/c1cccn1-c1ccc(Cl)cc1 | 52% (active)
Cc1nc2ccccn2c1-c1csc(Nc2ccc([N+](=O)[O-])cc2)n1 | 14%
Cc1sc(NC(=O)c2ccco2)c(C#N)c1C | 7%
COc1ccc(C(=O)Nc2ccc(NC(=O)c3ccc(NC(=O)c4ccc(OC)cc4)cc3)cc2)cc1 | 8%
CCN(CC)C(=O)c1sc(NC(=O)/C=C/C(=O)O)c(C(=O)OC)c1C | 70% (active)
COc1ccc(N2N=C(c3ccc(C)cc3)CC2c2cccs2)cc1 (configuration not stated) | 6%
O=C1NC(=S)N(c2ccc(Cl)cc2)C(=O)/C1=C/c1cccn1-c1ccccc1 | 4%
O=C1/C(=C/c2ccc(F)cc2)SC(=S)N1c1ccc(F)cc1 | 17%

Structure (SMILES) | inhibition
COc1cccc(N2C(=O)/C(=C/c3cccc(O)c3)SC2=S)c1 | 29%
COc1ccc(CC(=O)Nc2ccc(Br)cc2F)cc1OC | 12%
O=C(Nc1ccc2ccccc2c1)c1cc(I)ccc1Cl | 23%
CC(=O)Nc1ccc(-c2nc(-c3ccccc3)c3cc(NC(C)=O)ccc3n2)cc1 | 8%
O=C(Nc1ccc2nn(-c3ccc(F)cc3)nc2c1)c1ccc([N+](=O)[O-])cc1 | 16%
COc1ccc(-n2sc3c(c2=S)-c2ccc(OC)cc2NC3(C)C)cc1 | 15%
CCOC(=O)c1ccc(N2NC(=O)/C(=C/c3cc(I)cc(I)c3O)C2=O)cc1 | 57% (active)
O=C1NC(=O)N(c2cccc(Br)c2)C(=O)/C1=C/c1cc(Cl)c(O)c(Cl)c1 | 10%
CCN1C(=O)/C(=C2\SC(=S)N(c3ccccc3)C2=O)c2ccccc21 | 4%
COc1ccc(N2C(=O)/C(=C\c3ccc([N+](=O)[O-])o3)C(=O)NC2=S)cc1 | 43%
O=c1nc(/C=C/c2ccc(-c3ccc([N+](=O)[O-])cc3Cl)o2)cc(C(F)(F)F)[nH]1 | 20%
COc1ccc(C(=O)Nc2nccs2)c(OC)c1 | 4%
CCOc1cc(C(=O)Nc2ccc(OC)c(Cl)c2)cc(OCC)c1OCC | 8%
COc1ccc(C(=O)/C=C/c2ccc(NC(=O)c3ccc(I)cc3)cc2)cc1 | 60% (active)
COc1ccc(C(=O)Nc2ccc(Cc3ccc(NC(=O)c4ccc(OC)cc4)cc3)cc2)cc1 | 52% (active)
CCOCCOC(=O)C1=C(C)N(CC)C(=O)NC1c1ccc([N+](=O)[O-])cc1 (configuration not stated) | 0%
N=C1S/C(=C\c2cc3c(cc2[N+](=O)[O-])OCO3)C(=O)N1c1ccc(F)cc1 | 55% (active)
COc1ccc(OCC(=O)Nc2cccc(-c3nc4ccccc4s3)c2)cc1 | 7%
Cc1ccc(OCC(=O)Nc2nc(-c3ccccc3)cs2)c(C)c1 | 5%
Cc1nc(SCC(=O)c2ccc(O)c(O)c2)n[nH]1 | 42%
